Laboratory results from PubChem BioAssay AID1159580 (chemical genetic matrix, 2015).
Screen size: about 5,500 compounds; about 2,000 (36%) were called active. Roughly 18% stayed inconclusive and do not appear here. Cut-off read from the data, not from the text of the source: active = normalized growth mostly below about 0.91 (no sharp cut-off); inconclusive = no clear call, values can overlap the other calls; inactive = mostly above about 0.92. The list shows a part of the results.

Assay: chemical genetic growth profiling, strain panel (AID 1159580);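 note: tested at 20 µM; growth read once vehicle control cultures reached saturation at 30 °C; 1 = growth at the plate median or of vehicle wells; lower values mean less growth of the strain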
Details: growth OD

Measured: normalized growth

Cc1[nH]c2ccccc2c1CN(C)C
inactive: S. cerevisiae deletion strains, locus YJR075W, strain HOC1, hits give low values 1.03 | S. cerevisiae deletion strains, locus YKL009W, strain mrt4, hits give low values 0.974 | S. cerevisiae deletion strains, locus YKL068W, hits give low values 1.01 | S. cerevisiae deletion strains, locus YKL085W, strain MDH1 (second series), hits give low values 0.997 | S. cerevisiae deletion strains, locus YKL085W, strain MDH1, hits give low values 0.997 | S. cerevisiae deletion strains, locus YKL160W, strain elf1, hits give low values 1.01 | S. cerevisiae deletion strains, locus YKL190W, strain CNB1, hits give low values 1.02 | S. cerevisiae deletion strains, locus YKR001C, strain vps1, hits give low values 1.01 | S. cerevisiae deletion strains, locus YKR026C, strain gcn3, hits give low values 1.02 | S. cerevisiae deletion strains, locus YKR091W, strain srl3, hits give low values 1.01 | S. cerevisiae deletion strains, locus YLL001W, strain dnm1, hits give low values 1.01 | S. cerevisiae deletion strains, locus YLL026W, hits give low values 1.02 | S. cerevisiae deletion strains, locus YLL041C, strain sdh2, hits give low values 1.01 | S. cerevisiae deletion strains, locus YLR027C, strain aat2, hits give low values 1.01 | S. cerevisiae deletion strains, locus YLR039C, strain RIC1, hits give low values 1.1 | S. cerevisiae deletion strains, locus YLR058C, strain SHM2, hits give low values 1.03 | S. cerevisiae deletion strains, locus YLR102C, strain apc9, hits give low values 1 | S. cerevisiae deletion strains, locus YLR113W, strain HOG1, hits give low values 1 | S. cerevisiae deletion strains, locus YLR221C, strain rsa3, hits give low values 1.01 | S. cerevisiae deletion strains, locus YLR258W, strain gsy2, hits give low values 1 | S. cerevisiae deletion strains, locus YLR262C, strain YPT6 (second series), hits give low values 1.01 | S. cerevisiae deletion strains, locus YLR262C, strain YPT6, hits give low values 1.05 | S. cerevisiae deletion strains, locus YLR268W, strain sec22, hits give low values 0.979 | S. cerevisiae deletion strains, locus YLR320W, strain mms22, hits give low values 1.04 | S. cerevisiae deletion strains, locus YLR330W, strain CHS5, hits give low values 1 | S. cerevisiae deletion strains, locus YLR342W, strain FKS1 (second series), hits give low values 1.02 | S. cerevisiae deletion strains, locus YLR342W, strain FKS1, hits give low values 1.01 | S. cerevisiae deletion strains, locus YLR357W, strain rsc2, hits give low values 1 | S. cerevisiae deletion strains, locus YLR370C, strain arc18, hits give low values 1.03 | S. cerevisiae deletion strains, locus YLR371W, strain rom2, hits give low values 1.01 | S. cerevisiae deletion strains, locus YLR384C, strain iki3, hits give low values 1.03 | S. cerevisiae deletion strains, locus YLR418C, strain cdc73, hits give low values 0.983 | S. cerevisiae deletion strains, locus YML016C, strain PPZ1, hits give low values 0.996 | S. cerevisiae deletion strains, locus YML032C, strain rad52, hits give low values 0.981 | S. cerevisiae deletion strains, locus YML120C, strain ndi1, hits give low values 1.01 | S. cerevisiae deletion strains, locus YML124C, strain tub3, hits give low values 0.991 | S. cerevisiae deletion strains, locus YMR058W, strain fet3, hits give low values 1.02 | S. cerevisiae deletion strains, locus YMR078C, strain ctf18, hits give low values 0.991 | S. cerevisiae deletion strains, locus YMR125W, strain sto1, hits give low values 1.01 | S. cerevisiae deletion strains, locus YMR129W, hits give low values 1.02 | S. cerevisiae deletion strains, locus YMR205C, strain PFK2, hits give low values 1.06 | S. cerevisiae deletion strains, locus YMR223W, strain ubp8, hits give low values 0.977 | S. cerevisiae deletion strains, locus YMR231W, strain pep5, hits give low values 1.02 | S. cerevisiae deletion strains, locus YMR263W, strain SAP30, hits give low values 1.02 | S. cerevisiae deletion strains, locus YMR307W, strain GAS1, hits give low values 1.15 | S. cerevisiae deletion strains, locus YNL067W, strain RPL9B, hits give low values 1.02 | S. cerevisiae deletion strains, locus YNL071W, strain lat1, hits give low values 1.01 | S. cerevisiae deletion strains, locus YNL128W, strain TEP1, hits give low values 1 | S. cerevisiae deletion strains, locus YNL183C, strain NPR1, hits give low values 0.94 | S. cerevisiae deletion strains, locus YNL209W, strain ssb2, hits give low values 1.04 | S. cerevisiae deletion strains, locus YNL233W, strain BNI4, hits give low values 1.05 | S. cerevisiae deletion strains, locus YNL248C, strain rpa49, hits give low values 1.02 | S. cerevisiae deletion strains, locus YNL250W, strain rad50, hits give low values 0.98 | S. cerevisiae deletion strains, locus YNL271C, strain bni1, hits give low values 0.995 | S. cerevisiae deletion strains, locus YNL298W, strain CLA4, hits give low values 0.985 | S. cerevisiae deletion strains, locus YNL307C, strain MCK1, hits give low values 1 | S. cerevisiae deletion strains, locus YNL322C, strain KRE1 (second series), hits give low values 1.02 | S. cerevisiae deletion strains, locus YNR049C, strain mso1, hits give low values 1.03 | S. cerevisiae deletion strains, locus YNR052C, strain pop2, hits give low values 0.994 | S. cerevisiae deletion strains, locus YOL012C, strain htz1 1.39 | S. cerevisiae deletion strains, locus YOL147C, strain pex11, hits give low values 0.993 | S. cerevisiae deletion strains, locus YOR001W, strain rrp6, hits give low values 1.02 | S. cerevisiae deletion strains, locus YOR061W, strain CKA2, hits give low values 1.02 | S. cerevisiae deletion strains, locus YOR069W, strain VPS5, hits give low values 0.995 | S. cerevisiae deletion strains, locus YOR070C, strain gyp1, hits give low values 1.02 | S. cerevisiae deletion strains, locus YOR080W, strain dia2, hits give low values 1.03 | S. cerevisiae deletion strains, locus YOR083W, strain WHI5, hits give low values 1.01 | S. cerevisiae deletion strains, locus YOR106W, strain vam3, hits give low values 1.04 | S. cerevisiae deletion strains, locus YOR136W, strain idh2, hits give low values 0.975 | S. cerevisiae deletion strains, locus YOR144C, strain elg1, hits give low values 0.999 | S. cerevisiae deletion strains, locus YOR184W, strain ser1, hits give low values 1.02 | S. cerevisiae deletion strains, locus YOR231W, strain MKK1, hits give low values 0.987 | S. cerevisiae deletion strains, locus YOR265W, strain rbl2, hits give low values 1.02 | S. cerevisiae deletion strains, locus YOR270C, strain vph1, hits give low values 1.07 | S. cerevisiae deletion strains, locus YOR290C, strain snf2, hits give low values 1.01 | S. cerevisiae deletion strains, locus YOR316C, strain cot1, hits give low values 0.992 | S. cerevisiae deletion strains, locus YPL051W, strain arl3, hits give low values 1.03 | S. cerevisiae deletion strains, locus YPL055C, strain LGE1, hits give low values 1.06 | S. cerevisiae deletion strains, locus YPL078C, strain atp4, hits give low values 1 | S. cerevisiae deletion strains, locus YPL106C, strain sse1, hits give low values 1.04 | S. cerevisiae deletion strains, locus YPL240C, strain hsp82, hits give low values 1.01 | S. cerevisiae deletion strains, locus YPL256C, strain CLN2, hits give low values 0.991 | S. cerevisiae deletion strains, locus YPR119W, strain clb2, hits give low values 0.992 | S. cerevisiae deletion strains, locus YPR141C, strain kar3, hits give low values 1 | S. cerevisiae deletion strains, locus YPR163C, strain tif3, hits give low values 0.996 | S. cerevisiae deletion strains, locus YPR167C, strain met16, hits give low values 0.988 | S. cerevisiae deletion strains, strain wtn01, hits give low values 0.966 | S. cerevisiae strains, strain wild type, hits give low values 1.03
